From PubChem BioAssay AID1159580 (chemical genetic matrix, 2015)
“And” between values parts separate entries of the source, which are not always exact repeats. Equal values may be shown once. Hit rate of the full screen: of about 5,500 compounds, about 2,000 (36%) were called active. Not shown: some 18% with an inconclusive outcome. This is one part of the list. Values without a mark were called inactive. No stated cut-off is given here; in the data, active means normalized growth mostly below about 0.91 (no sharp cut-off); inconclusive means no clear call, values can overlap the other calls; inactive means mostly above about 0.92.

Assay: chemical genetic growth profiling, strain panel (AID 1159580);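 further: tested at 20 µM; growth read once vehicle control cultures reached saturation at 30 °C; 1 = growth at the plate median or of vehicle wells; lower values mean less growth of the strain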
Details: S. cerevisiae deletion strains, growth OD

## O=c1c(O)c(-c2ccc(O)cc2O)oc2cc(O)cc(O)c12
Locus YAL013W, strain DEP1, hits give low values
  normalized growth: 1
Locus YAL021C, strain ccr4, hits give low values
  normalized growth: 0.949
Locus YAL026C, strain drs2, hits give low values
  normalized growth: 0.973
Locus YAL030W, strain snc1, hits give low values
  normalized growth: 0.99
Locus YAL040C, strain CLN3, hits give low values
  normalized growth: 1.01
Locus YBL061C, strain skt5, hits give low values
  normalized growth: 0.963
Locus YBR009C, strain hhf1, hits give low values
  normalized growth: 1
Locus YBR021W, strain FUR4, hits give low values
  normalized growth: 1.01
Locus YBR023C, strain chs3, hits give low values
  normalized growth: 1.01
Locus YBR171W, strain sec66, hits give low values
  normalized growth: 0.983
Locus YBR229C, strain ROT2, hits give low values
  normalized growth: 0.988
Locus YBR231C, strain swc5, hits give low values
  normalized growth: 0.965
Locus YBR279W, strain paf1, hits give low values
  normalized growth: 0.995
Locus YCL011C, strain gbp2, hits give low values
  normalized growth: 1
Locus YCL016C, strain dcc1, hits give low values
  normalized growth: 0.988
Locus YCL029C, strain bik1, hits give low values
  normalized growth: 1.01
Locus YCL061C, strain MRC1 (second series), hits give low values
  normalized growth: 0.986
Locus YCL061C, strain MRC1, hits give low values
  normalized growth: 0.976
Locus YCL069W, strain vba3, hits give low values
  normalized growth: 0.997
Locus YCR088W, strain abp1, hits give low values
  normalized growth: 0.991
Locus YDL005C, strain med2, hits give low values
  normalized growth: 1.01
Locus YDL035C, strain GPR1, hits give low values
  normalized growth: 0.973
Locus YDL040C, strain nat1, hits give low values
  normalized growth: 1
Locus YDL074C, strain BRE1, hits give low values
  normalized growth: 1
Locus YDL101C, strain DUN1, hits give low values
  normalized growth: 1
Locus YDL185W, strain tfp1, hits give low values
  normalized growth: 0.976
Locus YDL192W, strain arf1, hits give low values
  normalized growth: 0.974
Locus YDR001C, strain nth1, hits give low values
  normalized growth: 0.999
Locus YDR069C, strain doa4, hits give low values
  normalized growth: 0.857 (active)
Locus YDR101C, strain arx1, hits give low values
  normalized growth: 1
Locus YDR137W, strain rgp1, hits give low values
  normalized growth: 1
Locus YDR150W, strain NUM1, hits give low values
  normalized growth: 0.986
Locus YDR159W, strain sac3, hits give low values
  normalized growth: 0.985
Locus YDR162C, strain NBP2, hits give low values
  normalized growth: 0.971
Locus YDR195W, strain ref2
  normalized growth: 0.964
Locus YDR297W, strain sur2, hits give low values
  normalized growth: 0.978
Locus YDR318W, strain mcm21, hits give low values
  normalized growth: 1.01
Locus YDR334W, strain swr1, hits give low values
  normalized growth: 0.956
Locus YDR335W, strain msn5, hits give low values
  normalized growth: 0.98
Locus YDR363W, strain ESC2, hits give low values
  normalized growth: 0.995
Locus YDR388W, hits give low values
  normalized growth: 0.991
Locus YDR392W, strain spt3, hits give low values
  normalized growth: 0.99
Locus YDR502C, strain sam2, hits give low values
  normalized growth: 1.02
Locus YEL003W, strain gim4, hits give low values
  normalized growth: 0.976
Locus YEL037C, strain rad23, hits give low values
  normalized growth: 0.989
Locus YEL061C, strain CIN8 (second series), hits give low values
  normalized growth: 0.992
Locus YEL061C, strain CIN8, hits give low values
  normalized growth: 0.995
Locus YER002W, strain NOP16, hits give low values
  normalized growth: 1.03
Locus YER015W, strain faa2, hits give low values
  normalized growth: 0.984
Locus YER016W, strain bim1, hits give low values
  normalized growth: 1
Locus YER110C, hits give low values
  normalized growth: 1.02
Locus YER111C, strain swi4, hits give low values
  normalized growth: 0.954
Locus YER155C, strain BEM2 (second series), hits give low values
  normalized growth: 0.977
Locus YER155C, strain BEM2, hits give low values
  normalized growth: 1.01
Locus YER167W, strain BCK2, hits give low values
  normalized growth: 0.996
Locus YFR010W, strain ubp6, hits give low values
  normalized growth: 0.916
Locus YGL078C, strain dbp3, hits give low values
  normalized growth: 1.01
Locus YGL086W, strain mad1, hits give low values
  normalized growth: 1.06
Locus YGL167C, strain pmr1, hits give low values
  normalized growth: 0.98
Locus YGL173C, strain kem1, hits give low values
  normalized growth: 0.947
Locus YGL227W, strain vid30, hits give low values
  normalized growth: 1.01
Locus YGL240W, strain doc1, hits give low values
  normalized growth: 1
Locus YGL248W, strain PDE1, hits give low values
  normalized growth: 0.966
Locus YGL253W, strain hxk2, hits give low values
  normalized growth: 0.994
Locus YGR078C, strain PAC10, hits give low values
  normalized growth: 0.97 and 1.01
Locus YGR135W, strain pre9, hits give low values
  normalized growth: 0.991
Locus YHR013C, strain ard1, hits give low values
  normalized growth: 0.962
Locus YHR027C, strain rpn1, hits give low values
  normalized growth: 0.973
Locus YHR030C, strain SLT2, hits give low values
  normalized growth: 0.993 and 0.957
Locus YHR079C, strain IRE1 (second series), hits give low values
  normalized growth: 1.02
Locus YHR079C, strain IRE1, hits give low values
  normalized growth: 0.968
Locus YHR094C, strain hxt1, hits give low values
  normalized growth: 1.02
Locus YHR129C, strain ARP1, hits give low values
  normalized growth: 0.973
Locus YHR142W, strain chs7, hits give low values
  normalized growth: 0.945
Locus YHR200W, strain rpn10, hits give low values
  normalized growth: 0.994
Locus YIL066C, strain RNR3, hits give low values
  normalized growth: 0.943
Locus YIL073C, strain SPO22, hits give low values
  normalized growth: 1.08
Locus YIL125W, strain kgd1, hits give low values
  normalized growth: 0.999
Locus YIR030C, strain dcg1, hits give low values
  normalized growth: 1.02
Locus YJL092W, strain hpr5, hits give low values
  normalized growth: 0.996
Locus YJL095W, strain BCK1 (second series), hits give low values
  normalized growth: 0.964
Locus YJL095W, strain BCK1, hits give low values
  normalized growth: 0.986 and 0.988
Locus YJL115W, strain asf1, hits give low values
  normalized growth: 0.994
Locus YJL129C, strain trk1, hits give low values
  normalized growth: 1.02
Locus YJL134W, strain LCB3, hits give low values
  normalized growth: 1.02
Locus YJL154C, strain vps35, hits give low values
  normalized growth: 1.02
Locus YJL164C, strain tpk1, hits give low values
  normalized growth: 0.975
Locus YJL166W, strain qcr8, hits give low values
  normalized growth: 0.984
Locus YJL168C, strain set2, hits give low values
  normalized growth: 1
Locus YJL187C, strain SWE1 (second series), hits give low values
  normalized growth: 0.966
Locus YJR043C, strain POL32, hits give low values
  normalized growth: 0.956
Locus YJR066W, strain TOR1, hits give low values
  normalized growth: 0.935
Locus YJR075W, strain HOC1, hits give low values
  normalized growth: 1.01
